Among the test systems are DU-145 prostate; K-562 leukemia; MALME-3M melanoma; MDA-MB-231 breast; SF-268 CNS; SF-295 CNS; SF-539 CNS; M14 melanoma; HCT-15 colon; HT29 colon; SNB-75 CNS; SNB-19 CNS; U251 CNS; PC-3 prostate; SK-MEL-5 melanoma; UACC-62 melanoma; LOX IMVI melanoma; SK-MEL-28 melanoma.
Common to all, as to assay: NCI-60 one-dose screen, 48 h (100 = growth as untreated, 0 = no growth, -100 = all killed)
Common to all, as to settings: 10 µM unless noted

Compounds without any hit were thinned out: in the full panel of roughly 83,000, 20% have a hit.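 Testing used 96-well plates and a 48-hour single-concentration exposure. Example: -40 means 40% of the starting cells died.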 A number with no mark means an inactive call. Activity calls are given as the source filed them. How the source made its calls: active means growth percent below 10; inactive means the rest.

Take `CC(C)n1c(NCCc2ccc(O)c(O)c2)nc2c1c(=O)n(C)c(=O)n2C`: the growth in the assay with DU-145 prostate was 102%; in the assay with K-562 leukemia it was 97.1%; in the assay on MALME-3M melanoma, 97.9%; with MDA-MB-231 breast, 92.2%; with SF-268 CNS it was 94.2%; in the assay on SF-295 CNS, 106%. Further, the growth in the assay on SF-539 CNS is 104%; with M14 melanoma, 98.8%; with HCT-15 colon, 98.8%; in the assay on HT29 colon, 98.1%; in the assay with SNB-75 CNS, 80.2%; with SNB-19 CNS, 101%. The growth with U251 CNS was 97.5%; with PC-3 prostate, 89.3%; in the assay with SK-MEL-5 melanoma, 92.8%; with UACC-62 melanoma, 94.4%; in the assay with LOX IMVI melanoma, 95.2%; in the assay with SK-MEL-28 melanoma, 102%.
Consider `CC(=O)C(C(C)=O)C(c1ccccc1)C(C(C)=O)C(C)=O`, for which the growth was 108% in the assay on DU-145 prostate; 95.9% in the assay with K-562 leukemia; 108% with MALME-3M melanoma; 97.5% in the assay on MDA-MB-231 breast; 108% in the assay with SF-268 CNS; 96.7% in the assay on SF-295 CNS. Besides, the growth is 101% in the assay with SF-539 CNS; 96.5% with M14 melanoma; 100% with HCT-15 colon; 98.5% in the assay on HT29 colon; 95.1% in the assay with SNB-75 CNS; 102% in the assay with SNB-19 CNS. Further, the growth is 93.5% in the assay on U251 CNS; 89.8% in the assay on PC-3 prostate; 97.2% with SK-MEL-5 melanoma; 98.2% in the assay on UACC-62 melanoma; 94.4% with LOX IMVI melanoma; 103% with SK-MEL-28 melanoma.
`Nc1c2c(c(O)c3c1=C(CO)C=N3)=NCCS2=O` (centres undefined): the growth in the assay on DU-145 prostate was -95.1% (active); in the assay on K-562 leukemia, -7.83% (active); in the assay with MALME-3M melanoma it was -97.8% (active); in the assay on MDA-MB-231 breast it was 1.89% (active); in the assay with SF-268 CNS, -38.2% (active); with SF-295 CNS, -95.8% (active). Also, the growth in the assay on SF-539 CNS was -88.8% (active); in the assay with M14 melanoma, -85.2% (active); in the assay with HCT-15 colon it was 4.65% (active); in the assay with HT29 colon it was -27.4% (active); in the assay with SNB-75 CNS it was -45.3% (active); in the assay with SNB-19 CNS, -93.6% (active). Also, the growth in the assay with U251 CNS is -89.8% (active); with PC-3 prostate, 8% (active); in the assay with SK-MEL-5 melanoma it was -100% (active); in the assay with UACC-62 melanoma, -56.4% (active); in the assay with LOX IMVI melanoma it was -93.4% (active); in the assay on SK-MEL-28 melanoma, -17.4% (active).
`COc1cc2c(cc1OCCCCN1CCN(CC(=O)Nc3ccc(Cl)cc3C(=O)c3ccccc3Cl)CC1)N=CC1CCCN1C2=O` (centres undefined): the growth in the assay with DU-145 prostate is -95.9% (active); in the assay on K-562 leukemia it was -53% (active); with MALME-3M melanoma, -76.8% (active); in the assay on MDA-MB-231 breast, -85% (active); in the assay with SF-268 CNS, -75.5% (active); with SF-295 CNS, -94.6% (active). Further, the growth was -86.7% (active) in the assay on SF-539 CNS; -67.6% (active) in the assay on M14 melanoma; -65.6% (active) with HCT-15 colon; -61.4% (active) in the assay on HT29 colon; -84.7% (active) with SNB-75 CNS; -57.3% (active) with SNB-19 CNS. Further, the growth in the assay on U251 CNS is -88.4% (active); in the assay with PC-3 prostate it was -98.6% (active); in the assay with SK-MEL-5 melanoma, -92.6% (active); in the assay on UACC-62 melanoma, -85.1% (active); in the assay with LOX IMVI melanoma it was -84.4% (active); with SK-MEL-28 melanoma, -86% (active).
Turning to `NC1=Nc2ccccc2N(O)N1`, the growth was 113% in the assay with DU-145 prostate; 96.7% in the assay on K-562 leukemia; 97% with MALME-3M melanoma; 102% with MDA-MB-231 breast; 98.1% in the assay with SF-268 CNS; 102% in the assay on SF-295 CNS. Also, the growth is 96.3% with SF-539 CNS; 103% in the assay with M14 melanoma; 105% in the assay with HCT-15 colon; 90.6% in the assay with HT29 colon; 78.5% with SNB-75 CNS; 108% with SNB-19 CNS. The growth is 98.6% in the assay on U251 CNS; 95.1% in the assay on PC-3 prostate; 105% in the assay on SK-MEL-5 melanoma; 102% in the assay on UACC-62 melanoma; 96.8% in the assay with LOX IMVI melanoma; 100% in the assay with SK-MEL-28 melanoma.
Take `Nc1c(C(=O)c2ccccc2)sc2nc(-c3cccs3)cc(-c3cccs3)c12`: the growth with DU-145 prostate was 68.2%; in the assay on K-562 leukemia, 18.9%; with MALME-3M melanoma it was 74.4%; with MDA-MB-231 breast, 58.4%; in the assay on SF-268 CNS, 53.5%; in the assay with SF-295 CNS it was 35%. In addition, the growth in the assay with SF-539 CNS was 39.4%; in the assay on M14 melanoma, 27%; in the assay with HCT-15 colon it was 31.2%; in the assay with HT29 colon, 11.2%; in the assay with SNB-75 CNS, 22.2%; in the assay with SNB-19 CNS, 42.9%. In addition, the growth in the assay with U251 CNS was 25.6%; in the assay with PC-3 prostate, 33%; in the assay on SK-MEL-5 melanoma, 43.7%; with UACC-62 melanoma, 28.7%; in the assay with LOX IMVI melanoma it was 51.5%; with SK-MEL-28 melanoma, 64.9%.
As to `COc1ccc(-c2cc3c(oc2=O)-c2ccccc2OC3OC(C)=O)cc1` (centres undefined), the growth was 107% in the assay on DU-145 prostate; 62.5% in the assay with K-562 leukemia; 107% with MALME-3M melanoma; 85.7% in the assay on MDA-MB-231 breast; 108% in the assay with SF-268 CNS; 97.9% in the assay with SF-295 CNS. For the same compound, the growth in the assay with SF-539 CNS is 101%; in the assay on M14 melanoma, 101%; in the assay on HCT-15 colon, 86.2%; with HT29 colon, 81.1%; in the assay with SNB-75 CNS it was 100%; with SNB-19 CNS, 98%. Further, the growth is 89.4% in the assay with U251 CNS; 89.2% in the assay with PC-3 prostate; 98.2% in the assay on SK-MEL-5 melanoma; 81.8% in the assay on UACC-62 melanoma; 98.2% in the assay on LOX IMVI melanoma; 118% with SK-MEL-28 melanoma.
As to `CCCCCCCC(=O)SCC/C=C/[C@@H]1CC(=O)NCc2cccc(n2)C2=N[C@@](C)(CS2)C(=O)N[C@@H](C(C)C)C(=O)O1`, the growth was 12.3% in the assay with DU-145 prostate; 11.1% in the assay on K-562 leukemia; 22.7% in the assay with MALME-3M melanoma; 10.2% in the assay on MDA-MB-231 breast; 11.1% in the assay with SF-268 CNS; -62.4% (active) with SF-295 CNS. The growth in the assay with SF-539 CNS is 20%; in the assay with M14 melanoma, 5.95% (active); in the assay with HCT-15 colon, 2.94% (active); with HT29 colon it was 0.997% (active); in the assay on SNB-75 CNS it was 31.3%; in the assay with SNB-19 CNS, 14.3%. The growth is -32.1% (active) in the assay with U251 CNS; 11.5% in the assay on PC-3 prostate; -93.9% (active) with SK-MEL-5 melanoma; -64.1% (active) in the assay on UACC-62 melanoma; -94.3% (active) in the assay on LOX IMVI melanoma; 1.51% (active) in the assay with SK-MEL-28 melanoma.

For the origin of these results see PubChem BioAssay (NCI).
